# Data taken from PubChem BioAssay (EPA / NIEHS).
# “And” between values parts separate entries of the source, which are not always exact repeats. Equal values may be shown once. Some structures have more than one record in an assay (separate samples or runs), and their calls can disagree. The source made the active and inactive calls. The calls were made as follows: active = hit-call score of the fitted dose curve at least 0.9, where 1 is the maximum; inactive = score below 0.9.
# Read-out: Cytochrome P450 4A22 (Homo sapiens) (UniProt Q5TCH4)
# Assay: LTEA_HepaRG_CYP4A22: Life Technologies and Expression Analysis (LTEA) Assay for Cytochrome P450 4A22 (CYP4A22) using HepaRG (AID 2283495)
# Details: mRNA level, 48 h; actives raise or lower the signal
# Method: LTEA_HepaRG is a cell based, multiplexed-readout assay that uses HepaRG, a human liver cell line, with measurements taken at 48 hours after chemical dosing on a 96-well plate.LTEA_HepaRG_CYP4A22 is one of 102 assay component(s) measured in the LTEA HepaRG cell culture assay. It is a marker of NR mediated metabolism.Data from the assay component LTEA_HepaRG_CYP4A22 was analyzed into 1 endpoint. This assay endpoint, LTEA_HepaRG_CYP4A22, was analyzed with bidirectional fitting relative to DMSO as the negative control and baseline of activity. Using a type of inducible reporter, measures of mRNA induction for gain or loss-of-signal activity can be used to understand regulation of transcription factor activity. To generalize the intended target to other relatable targets, this assay endpoint is annotated to the cyp intended target family, where the subfamily is xenobiotic metabolism.
# A total of 1060 chemcials from the ToxCast library were tested in eight-point concentration-response experiments. Cell culture and cytotoxicity assays were conducted at Thermo Fisher Scientific's Custom Services facility (Madison, WI). A single lot of human HepaRG cells (Thermo Fisher Scientific, Frederick, MD) was used for the cell culture experiments. 96-well format collagen type I coated plates of human HepaRG cells were prepared using established methods. Briefly, cryopreserved HepaRG cells were thawed, plated at a density of approximately 100,000 cells/well in HepaRG Thaw, Plate, and General Purpose media (HPRG770, Thermo Fisher Scientific), and incubated for 48 hours. 0.5% DMSO was selected as vehicle control to balance the requisite need of DMSO in HepaRG cultures to maintain differentiation (for example, baseline metabolism, proportions of hepatocytes vs. cholangiocytes), while enabling further hepatic receptor pathway activation (for example, PXR and CAR) in response to chemical exposure. 48 hours after plating, the culture medium was replaced with HepaRG Serum-Free Incudtion Media. Cells were exposed to each test chemical in duplicate and maintained in CO2 incubators for another 48 hours. Chemical plates were thawed to room temperature and 200x concentrations of treatment groups were prepared. 8-point conentration-reponse curves were made with the highest exposure at 100 uM, followed by half-log dilutions, all in 0.5% DMSO. Each test plate contained variouse controls, induction positive controls (1mM phenobarbital), cytotoxicity positive controls ([…] aflatoxin B1), vehicle controls (0.5% DMSO), and total lysis controls (0.5% DMSO). Cell morphology images were taken using an Essen IncuCyte FLR automated microscope, with six 96-well plates imaged in about 24 minutes. Images were captured and exported and JPEG files. Spent culture media was transfered to black-well plates for the LDH assay, and remaining media was sorted at -80 C for later use. Cells were treated with RLT buffer and frozen until shipped for gene expression analysis. Total RNA was isolated from the cell suspension in 75 uL of Buffer RLT (Qiagen, Germantown, MD 20874) by Quintiles/Expression Analysis (Durham, NC) using a custom isolation procedure. Total RNA from each plate well was transferred to a preamplification plate. Fluidigm's 96.96 Dynamic ArrayTM (Fluidigm, Amsterdam, the Netherlands) technology was used for gene expression analyses by quantitative reverse transcription polymerase chain reaction (qRT-PCR, performed by Quintiles/Expression Analysis, Durham, NC)89. Standard TaqManTM Assays (Applied Biosystems/ThermoFisher Scientific, Foster City, CA) were used to assess the expression of 93 genes selected based on their selectivity and sensitivity to important hepatic receptors known to be modulated by environmental chemicals; importance in human hepatocyte functionality; and hepatotoxicity. […]
Compound,AC50,outcome
Oc1cc(Cl)ccc1Oc1ccc(Cl)cc1Cl,51 µM (active) and 76.4 µM (active),inactive
CCOCN(C(=O)CCl)c1c(C)cccc1CC,92.5 µM (active),–
CC(C)(C)C(O)/C(=C\c1ccc(Cl)cc1Cl)n1cncn1 (stereo unspecified),21.1 µM (active),–
CCc1ccc(C(=O)NN(C(=O)c2cc(C)cc(C)c2)C(C)(C)C)cc1,74.4 µM (active),–
CCCN(CCOc1c(Cl)cc(Cl)cc1Cl)C(=O)n1ccnc1,27.7 µM (active),–
COc1nn(CSP(=S)(OC)OC)c(=O)s1,–,inactive
CCC(C)Nc1c([N+](=O)[O-])cc(C(C)(C)C)cc1[N+](=O)[O-] (stereo unspecified),38.7 µM (active),–
O=C1c2ccccc2C(=O)N1SC(Cl)(Cl)Cl,–,inactive
CNC(=O)Oc1cccc(N=CN(C)C)c1,–,inactive
CN1CSC(=S)N(C)C1,–,inactive
CNC(=O)CSP(=S)(OC)OC,–,inactive
O=[N+]([O-])/N=C1\NCCN1Cc1ccc(Cl)nc1,–,inactive
O=C(O)COc1ccc(Cl)cc1Cl,–,inactive
CC(C)(C)C(O)C(Oc1ccc(Cl)cc1)n1cncn1 (stereo unspecified),12.8 µM (active) and 14.6 µM (active) and 18 µM (active),–
CCC(C)(NC(=O)c1cc(Cl)c(C)c(Cl)c1)C(=O)CCl (stereo unspecified),74.9 µM (active),–
O=C(O)CCCOc1ccc(Cl)cc1Cl,–,inactive
O=[N+]([O-])c1c(Cl)c(Cl)c(Cl)c(Cl)c1Cl,–,inactive
COP(=S)(OC)Oc1ccc(SC)c(C)c1,–,inactive
OCCOc1ccccc1,–,inactive
CNC(=O)Oc1ccccc1OC(C)C,–,inactive

Compound,AC50,outcome
CCOC1Oc2ccc(OS(C)(=O)=O)cc2C1(C)C (stereo unspecified),62.6 µM (active),–
O=C(Nc1ccccc1)Nc1cnns1,73.5 µM (active),–
COP(=O)(OC)OC=C(Cl)Cl,–,inactive
ClC1C(Cl)C(Cl)C(Cl)C(Cl)C1Cl (stereo unspecified),9.67 µM (active) and 8.27 µM (active),–
CCC(C)(C)C(=O)OC1=C(c2ccc(Cl)cc2Cl)C(=O)OC12CCCCC2,–,inactive
CC1(c2ccc(Oc3ccccc3)cc2)OC(=O)N(Nc2ccccc2)C1=O (stereo unspecified),9.55 µM (active),–
CNC(=O)/C=C(\C)OP(=O)(OC)OC,–,inactive
O=S1OCC2C(CO1)C1(Cl)C(Cl)=C(Cl)C2(Cl)C1(Cl)Cl (stereo unspecified),60.4 µM (active),–
CCN(CC)C(=O)SCc1ccc(Cl)cc1,–,inactive
O=C(O)C(F)(F)C(F)(F)C(F)(F)C(F)(F)C(F)(F)C(F)(F)C(F)(F)F,6.42 µM (active) and 5.96 µM (active),–
C#CCN1C(=O)COc2cc(F)c(N3C(=O)C4=C(CCCC4)C3=O)cc21,16.1 µM (active),–
Clc1ccccc1-c1nnc(-c2ccccc2Cl)nn1,–,inactive
CC[C@H](C)[C@H]1O[C@]2(C=C[C@@H]1C)C[C@@H]1C[C@@H](C/C=C(\C)[C@@H](O[C@H]3C[C@H](OC)[C@@H](O[C@H]4C[C@H](OC)[C@@H](O)[C@H](C)O4)[C@H](C)O3)[C@@H](C)/C=C/C=C3\CO[C@@H]4[C@H](O)C(C)=C[C@@H](C(=O)O1)[C@]34O)O2 (tested in a mixture with another compound),10.2 µM (active),–
CC(C)N(C(=O)COc1nnc(C(F)(F)F)s1)c1ccc(F)cc1,–,inactive
O=S(=O)(O)C(F)(F)C(F)(F)C(F)(F)C(F)(F)C(F)(F)C(F)(F)C(F)(F)C(F)(F)F,89.2 µM (active) [middle of 4 runs],–
CCCN(CCC)c1c([N+](=O)[O-])cc(C(F)(F)F)cc1[N+](=O)[O-],–,inactive
CC(C)OC(=O)Nc1cccc(Cl)c1,–,inactive
COP(=S)(OC)Oc1ccc([N+](=O)[O-])cc1,–,inactive
Oc1ccc(Cl)cc1Cc1ccccc1,91.8 µM (active),inactive
